High-throughput results: PubChem, several laboratories
Bfl-1 A1 inh – inhibitors of the anti-apoptotic protein A1, read as caspase activation. MEF A1-2A-BIM cells, Caspase-Glo 3/7 luminescence, 3 h; percent of clofoctol response, vehicle zero. caspase activation, % (test concentration not listed). 0.066% of 330,000 active;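 active means over half of replicate activation scores above 10%, or exactly half above 10 with the replicate mean above 10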
TLR9-MyD88 block – blocks human TLR9 binding to MyD88 | CHO BLA complementation TLR9-MyD88, CCF4 FRET ratio | inhibition, % at 4.98 µM | 0.21% of 340,000 active | AID 504734;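 active means inhibition above the mean over all tested compounds plus 3 SD, cut at about 21% in these data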;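 further: 0% = DMSO only wells and 100% = clavulanate BLA inhibitor control wells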
NTR1 agonist – activates human neurotensin receptor 1 | 0.17% of 330,000 active | activation, % at 20 µM | NTR1-U2OS beta-arrestin-GFP spot imaging, agonist mode;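 active means activation at or above 40% of the spot to cytoplasm intensity ratio, with at least 20 cells analyzed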;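 further: 0% = DMSO without peptide and 100% = 100 nM NTR1 peptide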
B2AR ag – agonists of human beta-2 adrenergic receptor inducing internalization; P07550; Am2.2-beta2AR cells, FAP receptor internalization, flow cytometry; response, % (test concentration not listed); 0.43% of 340,000 active;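 active means response above a set limit, near 3 SD of response in nonfluorescent compounds, cut at about 42% in these data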
TLR4-MyD88 BLA – TLR4-MyD88 interaction inhibition in cells. 0.18% of 200,000 active. inhibition, % at 8.4 µM. HeLa CL3-4 TLR4/MyD88 BLA complementation, FRET ratio; in the data active means inhibition above about 25%;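 further: 0% = vehicle and 100% = reference inhibitor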
NOD2 RIPK2 PPI – NOD2-RIPK2 protein interaction inhibition; CHO BLA complementation NOD2-RIPK2, CCF4 ratio; inhibition, % at 4.98 µM; 0.38% of 360,000 active; in the data active means inhibition above about 21%;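 further: 0% = vehicle only and 100% = reference blocker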
* = called active by the depositor; / = no result shown. In the library only some 0.97% were active in any assay of this set; here they are far more common.

SMILES | Bfl-1 A1 inh | TLR9-MyD88 block | NTR1 agonist | B2AR ag | TLR4-MyD88 BLA | NOD2 RIPK2 PPI
CCOC(=O)c1[nH]c2ccc(Cl)cc2c1-c1ccccc1 | 0 | -4 | 0 | 4 | 0 | -1
Cc1ccccc1NC(=O)/C(C#N)=C\c1cccnc1 | 0 | 0 | 3 | 2 | -1 | -11
Cc1ccccc1NC(=S)NCc1ccc2c(c1)cc(C)n2C | 1 | 1 | 4 | 52* | 5 | -2
COC(=O)c1cc2c(C)cc3ccc(C)cn3c-2c1C(=O)OC | 1 | 2 | -1 | 1 | -1 | 4
COc1ccccc1NC(=S)NCc1ccc2c(c1)cc(C)n2C | 0 | 2 | 1 | 1 | 9 | 5
COc1ccc(CNC(=O)CSc2nc3cccnc3s2)cc1 | 0 | -9 | 1 | -6 | / | -1
COc1ccc(C(=O)N=c2sc3c(C)ccc(OC)c3n2C)cc1OC | -7 | 4 | 14 | 47* | / | 0
O=C(Nc1ccc(-c2nc3cc(NC(=O)c4cccs4)ccc3o2)cc1)c1cccs1 | 17* | 0 | 2 | 2 | 2 | -4
CCc1cc(CNC(=O)c2cc(COc3ccc(C)nc3)on2)on1 | -1 | -10 | 2 | -5 | / | -10
CCCC(=O)Nc1ccc2c(c1)Cc1ccccc1-2 | -1 | 5 | 0 | -3 | / | -84
Cc1ccc(/S(C)=N/S(=O)(=O)c2ccc(C)cc2)cc1 (stereo not given) | 0 | -7 | 0 | -1 | 0 | -9
CN(C)S(=O)(=O)c1ccc(NC(=O)COC(=O)c2ccccn2)cc1 | 2 | 2 | 0 | 5 | 5 | 7
Nc1nccnc1C(=O)OCc1nc2sc3c(c2c(=O)[nH]1)CCCC3 | 0 | 1 | 3 | 5 | / | -8
Clc1ccc2c(SCC3CO3)c3ccccc3nc2c1 (stereo not given) | / | -7 | / | 82* | / | -15
COC(=O)CC[C@@H](C(=O)O)N1C(=O)c2ccccc2C1=O | 0 | 3 | -1 | -4 | 17 | 2
O=C1C(=O)c2ccc(-c3ccccc3)cc2-c2ccccc21 | 3 | 8 | 14 | 61* | -6 | -5
COc1ccc2c(c1OC)c(=O)n1c3ccc(OC(C)C(=O)NCCN4CCOCC4)cc3c3ccnc2c31 (stereo not given) | 1 | -12 | 0 | 2 | / | -2
Cc1ccc(CCNC(=O)c2cc(-c3ccncc3)nc3ccc(S(=O)(=O)N4CCOCC4)cc23)cc1 | 6.4* | -13 | 0 | 17 | / | -11
CC(=O)Oc1ccc2c(c1)O/C(=C\c1ccncc1)C2=O | 1 | 13 | -1 | 18 | / | 31*
O=C(Nc1ccccc1C(=O)Nc1cccnc1)c1ccccc1 | -3 | -9 | 0 | -13 | 5 | -1
C/C=C\C=C/C(=O)Nc1cccc(C2=NOC3(C2)C[C@@H](C(N)=O)N(C(=O)COc2ccc(Cl)cc2)C3)c1 (stereo not given in full) | 0 | -7 | 16 | 4 | / | -1
COc1cccc(C2C=C(c3ccc(OC)cc3OC)Nc3nnnn32)c1 (stereo not given) | 0 | 46* | 0 | -7 | 8 | 31*
O=c1ccc2c(o1)/C(=C/C=C(Cl)Cl)CCC2 | 0 | 3 | -1 | 53* | -5 | -1
COc1ccc(/C=C(/NC(=O)c2ccco2)C(=O)N2CCOCC2)cc1 | 0 | -12 | 0 | 49* | / | -4
CC(c1ccc(O)cc1)(c1ccc(O)cc1)c1ccc(CCBr)cc1 | 0 | 10 | 17 | -2 | / | 5
SMILES | Bfl-1 A1 inh | TLR9-MyD88 block | NTR1 agonist | B2AR ag | TLR4-MyD88 BLA | NOD2 RIPK2 PPI
O=c1cccccc1NN=C1CCCCC1 | 0 | 4 | -1 | 3 | / | -4
CN(C)c1ncc(C2=C(Cl)C(=O)C(N3CCCC3)=C(Cl)C2=O)s1 | 1 | 2 | 1 | 76* | 4 | -12
N#Cc1ccc(/C=C/C(=O)c2ccccc2)cc1 | -1 | 15 | 61* | 19 | / | 9
Cc1cccc(C(=O)OC2CCCN(C)C2)c1C (stereo not given) | 1 | 1 | -2 | -1 | / | 4
CNC[C@H](Cc1ccccc1)NC[C@@H](Cc1cccc2ccccc12)NCCc1ccc(C)cc1 | 1 | 0 | 23 | 98* | / | 19
CC(=O)c1cccc(Nc2nc(-c3sc(N)nc3C)cs2)c1 | 0 | -2 | 0 | 9 | / | -8
